Assay results: PubChem BioAssay (Tox21)
Values joined by “and” are separate entries in the source; they are usually repeats but may differ in a detail not shown here. Equal entries are not always repeated. Some structures have more than one record in an assay (separate samples or runs), and their calls can disagree. Active and inactive are the calls of the source. Entries that show only a call come without a potency. Unless noted, calls follow the shape of the dose curve; as a rule, active = well fitted curve in the direction sought with a large enough effect in the repeat runs; inconclusive = weak or mixed curves; inactive = no such curve, though single readings can be large; an effect the other way counts as inactive or inconclusive.

Assays:
[1] = qHTS assay to identify small molecule antagonists of the thyroid receptor (TR) signaling pathway - cell viability counter screen (AID 743064); also: nearly all actives have a fitted effect of over 50% in size; also: potency is read from the fitted curve at half-maximal effect
How it was run: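 Rat GH3 pituitary tumor cells stably expressing two TR response elements driving luciferase were plated, rested 4 h, then dosed with library compounds and T3 (1 nM final). After 23.5 h at 37 °C, CellTiter-Fluor was added for 30 min and fluorescence recorded.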

[2] = test system: thyroid hormone receptor (rat, GH3 cells); assay: qHTS assay to identify small molecule agonists of the thyroid receptor (TR) signaling pathway (AID 743066; calls by dose curve)
[3] = qHTS assay to identify small molecule antagonists of the estrogen receptor alpha (ER-alpha) signaling pathway - cell viability counter screen (AID 743074; calls by dose curve;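 also: HEK293 cells carrying ER-alpha-UAS-bla reporter stimulated with 17beta-estradiol; nearly all actives have a fitted effect of over 45% in size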; also: potency is read from the fitted curve at half-maximal effect)
[4] = target: Estrogen receptor (Homo sapiens) (UniProt P03372); assay: qHTS assay to identify small molecule agonists of the estrogen receptor alpha (ER-alpha) signaling pathway (AID 743075; calls by dose curve; also: potency is read from the fitted curve at half-maximal effect)
Sequence of Estrogen receptor (Homo sapiens) (P03372 whole entry, looked up): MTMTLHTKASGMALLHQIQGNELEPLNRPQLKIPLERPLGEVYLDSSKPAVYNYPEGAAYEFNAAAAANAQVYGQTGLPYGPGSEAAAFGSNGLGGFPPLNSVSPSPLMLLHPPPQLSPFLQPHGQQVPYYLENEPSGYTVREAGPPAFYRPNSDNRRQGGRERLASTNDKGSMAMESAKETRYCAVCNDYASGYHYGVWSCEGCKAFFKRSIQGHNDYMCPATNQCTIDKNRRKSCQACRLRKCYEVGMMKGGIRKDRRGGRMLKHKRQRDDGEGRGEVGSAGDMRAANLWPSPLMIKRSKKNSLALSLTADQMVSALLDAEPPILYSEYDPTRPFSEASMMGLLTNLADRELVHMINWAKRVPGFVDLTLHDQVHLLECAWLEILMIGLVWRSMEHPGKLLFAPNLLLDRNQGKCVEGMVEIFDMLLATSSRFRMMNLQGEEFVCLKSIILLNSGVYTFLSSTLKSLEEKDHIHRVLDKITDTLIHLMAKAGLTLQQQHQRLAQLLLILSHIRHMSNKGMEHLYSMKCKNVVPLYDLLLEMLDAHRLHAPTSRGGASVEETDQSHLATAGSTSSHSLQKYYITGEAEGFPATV

[5] = target: Estrogen receptor (Homo sapiens) (UniProt P03372); assay: qHTS assay to identify small molecule agonists of the estrogen receptor alpha (ER-alpha) signaling pathway using the BG1 cell line (AID 743079); also: nearly all actives have a fitted effect of over 20% in size; also: potency is read from the fitted curve at half-maximal effect
[6] = qHTS assay to identify small molecule antagonists of the estrogen receptor alpha (ER-alpha) signaling pathway using the BG1 cell line (AID 743080; calls by dose curve;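 also: BG1 cells stimulated with 17beta-estradiol alongside compound; series mostly up to about 70 µM; nearly all actives have a fitted effect of over 25% in size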)
How it was run: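 After 5 days in phenol-red-free 10% charcoal-stripped FBS medium, BG1-Luc-4E2 cells were seeded, left 24 h at 37 C, co-treated with compounds and 17beta-estradiol for 21.5 h, then assayed for viability and luciferase.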

[7] = qHTS assay to identify small molecule antagonists of the estrogen receptor alpha (ER-alpha) signaling pathway using the BG1 cell line - cell viability counter screen (AID 743081);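 also: compound given together with 17beta-estradiol as the ER stimulus; nearly all actives have a fitted effect of over 45% in size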; also: potency is read from the fitted curve at half-maximal effect
Aromatase (Homo sapiens) = Aromatase (Homo sapiens) (UniProt P11511); assay: qHTS assay to identify aromatase inhibitors (AID 743083); also: nearly all actives have a fitted effect of over 55% in size; also: potency is read from the fitted curve at half-maximal effect
Sequence of Aromatase (Homo sapiens) (P11511 whole entry, looked up): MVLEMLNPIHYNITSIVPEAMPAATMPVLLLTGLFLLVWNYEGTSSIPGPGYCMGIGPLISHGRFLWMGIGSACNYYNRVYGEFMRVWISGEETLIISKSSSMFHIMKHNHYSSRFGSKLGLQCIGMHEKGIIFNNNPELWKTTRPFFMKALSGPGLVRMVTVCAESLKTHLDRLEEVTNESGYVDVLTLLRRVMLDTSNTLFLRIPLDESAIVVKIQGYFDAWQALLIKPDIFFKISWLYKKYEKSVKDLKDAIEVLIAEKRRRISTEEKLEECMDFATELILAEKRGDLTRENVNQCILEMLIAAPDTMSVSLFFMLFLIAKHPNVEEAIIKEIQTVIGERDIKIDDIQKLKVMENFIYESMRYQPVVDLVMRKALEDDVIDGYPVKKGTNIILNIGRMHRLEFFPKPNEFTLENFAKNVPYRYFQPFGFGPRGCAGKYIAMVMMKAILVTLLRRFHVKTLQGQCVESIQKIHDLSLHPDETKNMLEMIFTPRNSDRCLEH

[8] = qHTS assay to identify aromatase inhibitors - cell viability counter screen (AID 743084);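 also: cells stimulated with testosterone during compound exposure; nearly all actives have a fitted effect of over 55% in size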; also: potency is read from the fitted curve at half-maximal effect
[9] = target: Aryl hydrocarbon receptor (Homo sapiens) (UniProt P35869); assay: qHTS assay to identify small molecule that activate the aryl hydrocarbon receptor (AhR) signaling pathway (AID 743085); also: nearly all actives have a fitted effect of over 15% in size; also: potency is read from the fitted curve at half-maximal effect;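 as to activation: HG2L7.5c1 human HepG2 liver cells with stably integrated DRE-driven firefly reporter; series mostly up to about 70 µM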
Sequence of Aryl hydrocarbon receptor (Homo sapiens) (P35869 whole entry, looked up): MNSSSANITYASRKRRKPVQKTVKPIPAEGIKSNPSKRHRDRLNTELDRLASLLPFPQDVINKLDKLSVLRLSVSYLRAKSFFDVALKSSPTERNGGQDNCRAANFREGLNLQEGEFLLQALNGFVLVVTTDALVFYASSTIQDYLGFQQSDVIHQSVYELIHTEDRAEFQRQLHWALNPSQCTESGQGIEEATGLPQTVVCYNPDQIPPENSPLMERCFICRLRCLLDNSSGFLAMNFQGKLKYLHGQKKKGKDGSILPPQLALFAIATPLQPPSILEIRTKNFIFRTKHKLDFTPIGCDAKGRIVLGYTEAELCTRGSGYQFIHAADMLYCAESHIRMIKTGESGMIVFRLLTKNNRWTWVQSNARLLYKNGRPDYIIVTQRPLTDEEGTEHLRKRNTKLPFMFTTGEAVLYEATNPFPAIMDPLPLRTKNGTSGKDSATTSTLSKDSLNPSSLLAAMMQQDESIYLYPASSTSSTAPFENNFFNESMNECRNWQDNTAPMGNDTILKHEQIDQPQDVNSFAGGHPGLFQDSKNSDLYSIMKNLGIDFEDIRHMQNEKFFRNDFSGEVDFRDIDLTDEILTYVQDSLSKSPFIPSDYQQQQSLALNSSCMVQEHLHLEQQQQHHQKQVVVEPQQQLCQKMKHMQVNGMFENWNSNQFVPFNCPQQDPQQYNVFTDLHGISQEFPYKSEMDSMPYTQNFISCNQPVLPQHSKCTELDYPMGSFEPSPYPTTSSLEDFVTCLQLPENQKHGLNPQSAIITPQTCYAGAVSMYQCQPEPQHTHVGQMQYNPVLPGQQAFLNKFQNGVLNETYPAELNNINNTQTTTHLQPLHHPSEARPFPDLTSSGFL
How it was run: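 Compounds were tested in HepG2 hepatocellular carcinoma cells harbouring a stably integrated luciferase gene under control of 20 DREs. Increased reporter signal after 24 h treatment at 37C was taken as AhR activation.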

[10] = qHTS assay to identify small molecule that activate the aryl hydrocarbon receptor (AhR) signaling pathway - cell viability counter screen (AID 743086); also: nearly all actives have a fitted effect of over 45% in size; also: potency is read from the fitted curve at half-maximal effect
How it was run: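 HepG2-AhR-luc (HG2L7.5c1) cells, 4000/well, treated 24 h at 37 C with compound; viability measured as CellTiter-Fluor fluorescence after 30 min in the same wells as the luciferase read.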

[11] = qHTS assay to identify small molecule antagonists of the peroxisome proliferator-activated receptor gamma (PPARg) signaling pathway - cell viability counter screen (AID 743194); also: potency is read from the fitted curve at half-maximal effect; nearly all actives have a fitted effect of over 55% in size
How it was run: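 Cytotoxicity counter screen in PPARg-bla HEK293H cells, same wells as reporter assay. Compounds plus 50 nM rosiglitazone (final) for 17 h at 37 C, then viability read by CellTiter-Glo luminescence.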

[12] = qHTS assay for small molecule agonists of the antioxidant response element (ARE) signaling pathway - cell viability counter screen (AID 743203; calls by dose curve; also: nearly all actives have a fitted effect of over 55% in size; also: potency is read from the fitted curve at half-maximal effect)
How it was run: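 Seeded at 2,000 cells/well, ARE-bla HepG2 cells were incubated 5 hrs before compound addition. After 16 hrs of treatment at 37C with 5% CO2, CellTiter-Glo reagent was added and luminescence read 30 min later.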

[13] = target: Estrogen receptor (Homo sapiens) (UniProt P03372); assay: qHTS assay to identify small molecule antagonists of the estrogen receptor alpha (ER-alpha) signaling pathway (AID 743069; active = well fitted curve in the direction sought with a large enough effect in the signal ratio in the repeat runs, not every such curve was filed as active; inconclusive = weak or mixed curves, or effect the other way; inactive = no such curve, though single readings can be large or run the other way; the % refers to the signal ratio)
How it was run: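 HEK293 ER-alpha-UAS-bla GripTite cells, held overnight in 2% charcoal-stripped FBS, 5,000 cells/well, preincubated 4 h, then compound plus 17beta-estradiol for 18 h at 37C. Beta-lactamase read by LiveBLAzer B/G FRET substrate, 2 h at room temperature.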

[14] = target: Peroxisome proliferator-activated receptor gamma (Homo sapiens) (UniProt P37231); assay: qHTS assay to identify small molecule agonists of the peroxisome proliferator-activated receptor gamma (PPARg) signaling pathway (AID 743094; active = well fitted activation curve with a large enough effect in the signal ratio in the repeat runs, not every such curve was filed as active; inconclusive = weak or mixed curves, or effect the other way; inactive = no such curve, though single readings can be large or run the other way; the % refers to the signal ratio)
Sequence of Peroxisome proliferator-activated receptor gamma (Homo sapiens) (P37231 whole entry, looked up): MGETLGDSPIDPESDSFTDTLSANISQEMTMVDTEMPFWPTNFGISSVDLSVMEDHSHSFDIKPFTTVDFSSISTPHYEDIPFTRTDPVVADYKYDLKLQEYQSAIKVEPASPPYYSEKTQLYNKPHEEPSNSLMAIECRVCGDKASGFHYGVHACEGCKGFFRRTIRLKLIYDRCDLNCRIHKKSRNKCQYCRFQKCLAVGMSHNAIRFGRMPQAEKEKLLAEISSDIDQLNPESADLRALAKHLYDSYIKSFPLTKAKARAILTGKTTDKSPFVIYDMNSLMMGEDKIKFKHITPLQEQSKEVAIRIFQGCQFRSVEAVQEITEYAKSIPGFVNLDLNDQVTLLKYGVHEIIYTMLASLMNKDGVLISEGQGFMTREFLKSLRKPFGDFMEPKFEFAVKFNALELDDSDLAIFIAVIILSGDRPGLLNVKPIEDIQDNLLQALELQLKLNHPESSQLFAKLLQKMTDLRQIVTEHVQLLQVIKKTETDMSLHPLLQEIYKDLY
How it was run: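 Quantitative HTS agonist mode: stable HEK293H line with UAS-beta-lactamase reporter under PPARg control, 17 h compound exposure at 37C, fluorescence after 1 h FRET substrate loading at room temperature.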

[15] = qHTS assay for small molecule agonists of the antioxidant response element (ARE) signaling pathway (AID 743202; active = well fitted activation curve with a large enough effect in the signal ratio in the repeat runs, not every such curve was filed as active; inconclusive = weak or mixed curves, or effect the other way; inactive = no such curve, though single readings can be large or run the other way; the % refers to the signal ratio; also: potency is read from the fitted curve at half-maximal effect)
How it was run: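 ARE-bla HepG2 cells (beta-lactamase reporter under the antioxidant response element), plated 5 hours, then exposed to compounds 16 hours at 37 C. LiveBLAzer B/G FRET substrate added for 2 hours at room temperature; fluorescence intensity read.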

[16] = qHTS assay for small molecule activators of the heat shock response signaling pathway - cell viability counter screen (AID 743209); also: nearly all actives have a fitted effect of over 50% in size
How it was run: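 First, HSE-bla HeLa cells were seeded at 1500 cells/well and kept overnight at 37 C. Next, compounds were pinned in and incubated 5 h. After the FRET substrate step, CellTiter-Glo was added and luminescence read 30 min later.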

[17] = qHTS assay for small molecule activators of the heat shock response signaling pathway (AID 743210; active = well fitted activation curve with a large enough effect in the signal ratio in the repeat runs, with a control signal flat, not every such curve was filed as active; inconclusive = weak or mixed curves; the % refers to the signal ratio; also: series mostly up to about 63 µM)
How it was run: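 HSE-bla HeLa cells (beta-lactamase reporter under heat shock response elements), plated overnight, then exposed to compounds 5 h at 37 C; LiveBLAzer B/G FRET substrate added, 2.5 h at room temperature, fluorescence intensity read.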

COc1cc(/C=C/C(=O)CC(=O)/C=C/c2ccc(O)c(OC)c2)ccc1O
Potency [1]: 23.7 µM (active) and inactive and 13.8 µM (active) | Potency [2]: inactive | Potency [3]: inactive and 49.3 µM (active) | Potency [4]: inactive | Potency [5]: 23.7 µM (active) and inactive | Potency [6]: inactive | Potency [7]: inactive and 54.8 µM (active) | Potency (Aromatase (Homo sapiens)): inactive and 48.9 µM (active) | Potency [8]: inactive | Potency [9]: inactive | Potency [10]: inactive and 27.5 µM (active) | Potency [11]: 43.9 µM (active) | Potency [12]: 54.8 µM (active)

C/C(=C(/CCO)SSCC1CCCO1)N(C=O)Cc1cnc(C)nc1N (configuration not stated)
Potency [1]: inactive | Potency [2]: inactive | Potency [13]: inactive | Potency [3]: inactive | Potency [4]: inactive | Potency [5]: inactive | Potency [6]: inactive | Potency [7]: inactive | Potency (Aromatase (Homo sapiens)): inactive and 29.8 µM (active) | Potency [8]: inactive | Potency [9]: inactive | Potency [10]: inactive | Potency [14]: inactive

CCN(CC)CCOC[C@H]1O[C@@H](O)[C@H](OCCN(CC)CC)[C@@H](O)[C@@H]1O
Potency [1]: inactive | Potency [2]: inactive | Potency [13]: inactive | Potency [3]: inactive | Potency [4]: inactive | Potency [5]: inactive | Potency [6]: inactive | Potency [7]: inactive | Potency (Aromatase (Homo sapiens)): inactive | Potency [8]: inactive | Potency [9]: inactive | Potency [10]: inactive | Potency [14]: inactive

CC(=O)NC[C@H]1CN(c2ccc(N3CCOCC3)c(F)c2)C(=O)O1
Potency [1]: inactive | Potency [2]: inactive | Potency [13]: inactive | Potency [3]: inactive | Potency [4]: inactive | Potency [5]: 13.3 µM (active) | Potency [6]: inactive | Potency [7]: inactive | Potency (Aromatase (Homo sapiens)): inactive | Potency [8]: inactive | Potency [9]: inactive | Potency [10]: inactive | Potency [14]: inactive

O=C(CCCN1CCN2CCCC2C1)c1ccc(F)cc1 (configuration not stated)
Potency [1]: inactive | Potency [2]: inactive | Potency [13]: inactive | Potency [3]: inactive | Potency [4]: inactive | Potency [5]: inactive | Potency [6]: inactive | Potency [7]: inactive | Potency (Aromatase (Homo sapiens)): inactive | Potency [8]: inactive | Potency [9]: inactive | Potency [10]: inactive | Potency [14]: inactive

FC(F)(F)COCC(F)(F)F
Potency [1]: inactive | Potency [2]: inactive | Potency [3]: inactive | Potency [7]: inactive | Potency (Aromatase (Homo sapiens)): inactive | Potency [8]: inactive | Potency [9]: inactive | Potency [10]: inactive | Potency [14]: inactive

CC(C)(O/N=C(\C(=O)N[C@@H]1C(=O)N2C(C(=O)[O-])=C(C[n+]3ccccc3)CS[C@H]12)c1csc(N)n1)C(=O)O
Potency [1]: inactive | Potency [2]: inactive | Potency [13]: inactive | Potency [4]: inactive | Potency [5]: inactive | Potency [6]: inactive | Potency [7]: inactive | Potency (Aromatase (Homo sapiens)): inactive | Potency [8]: inactive | Potency [10]: inactive | Potency [14]: inactive

CCN(CC)CC#CCOC(=O)C(O)(c1ccccc1)C1CCCCC1 (configuration not stated)
Potency [1]: 13.3 µM (active) | Potency [2]: inactive | Potency [3]: inactive | Potency [7]: 9.44 µM (active) | Potency (Aromatase (Homo sapiens)): inactive | Potency [8]: 11.9 µM (active) | Potency [9]: inactive | Potency [10]: 18.8 µM (active)

CC[C@@H](C)[C@H](N)C(=O)O
Potency [1]: inactive | Potency [2]: inactive | Potency [13]: inactive | Potency [3]: inactive | Potency [4]: inactive | Potency [5]: 26.6 µM (active) | Potency [6]: inactive | Potency [7]: inactive | Potency (Aromatase (Homo sapiens)): inactive | Potency [8]: inactive | Potency [9]: inactive | Potency [10]: inactive | Potency [14]: inactive

NCCCC[C@H](NC(=O)[C@@H]1CCCN1C(=O)[C@@H]1CSSC[C@H](N)C(=O)N[C@@H](Cc2ccc(O)cc2)C(=O)N[C@@H](Cc2ccccc2)C(=O)N[C@@H](CCC(N)=O)C(=O)N[C@@H](CC(N)=O)C(=O)N1)C(=O)NCC(N)=O
Potency [1]: inactive | Potency [2]: inactive | Potency [13]: inactive | Potency [3]: inactive | Potency [4]: inactive | Potency [5]: inactive | Potency [6]: inactive | Potency [7]: inactive | Potency (Aromatase (Homo sapiens)): inactive | Potency [8]: inactive | Potency [9]: inactive | Potency [10]: inactive | Potency [14]: inactive

COC1=C(OC)C(=O)C(C/C=C(\C)CC/C=C(\C)CC/C=C(\C)CC/C=C(\C)CC/C=C(\C)CC/C=C(\C)CC/C=C(\C)CC/C=C(\C)CC/C=C(\C)CCC=C(C)C)=C(C)C1=O
Potency [1]: inactive | Potency [2]: inactive | Potency [13]: inactive | Potency [3]: inactive | Potency [4]: inactive | Potency [5]: inactive | Potency [6]: inactive | Potency [7]: inactive | Potency (Aromatase (Homo sapiens)): inactive | Potency [8]: inactive | Potency [9]: inactive | Potency [10]: inactive | Potency [14]: inactive

NC(=O)c1cc[n+](CC2=C(C(=O)O)N3C(=O)[C@@H](NC(=O)C(c4ccccc4)S(=O)(=O)[O-])[C@H]3SC2)cc1 (some centres not stated)
Potency [1]: inactive | Potency [2]: inactive | Potency [3]: inactive | Potency [7]: inactive | Potency (Aromatase (Homo sapiens)): inactive | Potency [8]: inactive | Potency [9]: inactive | Potency [10]: inactive | Potency [14]: inactive

CCCOC(=O)c1ccc(O)cc1
Potency [1]: inactive | Potency [2]: inactive | Potency [13]: inactive | Potency [3]: inactive | Potency [4]: 26.8 µM [activator] (active) and 24.5 µM [inconclusive] (active) | Potency [5]: 21.1 µM (active) and 16.1 µM (active) | Potency [7]: inactive | Potency (Aromatase (Homo sapiens)): inactive | Potency [8]: inactive | Potency [9]: inactive and 23 µM (active) | Potency [10]: inactive | Potency [14]: inactive | Potency [15]: 17.2 µM (active) | Potency [12]: inactive | Potency [16]: inactive | outcome [17]: inactive
